# Assay outcomes (PubChem BioAssay)
# An excerpt weighted towards active compounds, which were near 10% of everything screened.
# GPT2 inh: GPT2 alanine aminotransferase inhibition; 0.25% of 100,000 active; AID 1671188; Recombinant GPT2, coupled pyruvate oxidase/HRP Amplex Red fluorescence; Potency, µM (doses to about 57.7 µM), for inactives: at the highest dose activity change, negative = inhibition, usual class: inhibitors; also: % is scaled to controls: 0 for no effect and ±100 for the full control effect; nearly all actives have a fitted effect of over 60% in size
#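 Inhibition is scored from Amplex Red fluorescence generated when pyruvate oxidase and HRP act on pyruvate released by GPT2. Reactions contain 10ng/uL enzyme, 250uM a-KG and 2mM L-alanine and run 30 min at room temperature.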
# NPR1 antag: antagonists of human natriuretic peptide receptor Npr1. Potency, µM (doses to about 46.3 µM), for inactives: top-dose activity change, negative = inhibition, usual class: inhibitors. 1.6% of 76,000 active. P16066. HEK293 hNpr1 GloSensor cGMP, ANP-stimulated luminescence; calls by dose curve; also: % is scaled to controls: 0 for no effect and ±100 for the full control effect; nearly all actives have a fitted effect of over 60% in size
#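 Compound pre-incubated 30 min at room temperature on GloSensor-loaded HEK293 cells stably carrying hNpr1 and the pGS-40F cGMP biosensor. Stimulation uses hNppA at 0.1 nM final; luminescence is taken at baseline and 20 min post-agonist.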
# FLuc inh-1: blocks purified firefly luciferase enzyme activity | Potency, µM (top dose mostly 115 µM), actives largely listed as inhibitors | 2.5% of 76,000 active | purified P. pyralis luciferase, luminescence, biochemical | P08659; also: % is scaled to controls: 0 for no effect and ±100 for the full control effect; nearly all actives have a fitted effect of over 65% in size
# Target sequence (P08659 whole entry, looked up): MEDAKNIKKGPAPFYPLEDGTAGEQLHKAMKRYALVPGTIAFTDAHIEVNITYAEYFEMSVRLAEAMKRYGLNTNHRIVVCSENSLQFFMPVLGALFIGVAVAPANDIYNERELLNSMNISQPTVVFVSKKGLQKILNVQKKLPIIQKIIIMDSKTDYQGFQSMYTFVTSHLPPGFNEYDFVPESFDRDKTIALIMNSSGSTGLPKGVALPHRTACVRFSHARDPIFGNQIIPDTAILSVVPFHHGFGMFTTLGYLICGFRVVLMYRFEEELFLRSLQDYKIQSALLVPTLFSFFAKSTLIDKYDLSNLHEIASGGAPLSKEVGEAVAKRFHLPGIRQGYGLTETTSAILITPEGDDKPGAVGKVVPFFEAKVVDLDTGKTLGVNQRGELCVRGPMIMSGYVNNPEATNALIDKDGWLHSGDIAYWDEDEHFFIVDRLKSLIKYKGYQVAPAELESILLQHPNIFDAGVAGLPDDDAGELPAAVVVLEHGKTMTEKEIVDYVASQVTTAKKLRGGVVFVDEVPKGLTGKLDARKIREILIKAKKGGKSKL
#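 Luminescence read by CCD imaging after purified firefly luciferase (10nM final) was added to substrate buffer holding 10uM D-luciferin and 10uM ATP, pH 7.5, pre-dosed with compound.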
# HEK cytotox: kills HEK 293 cells | HEK 293 viability, ATP luminescence (CellTiter-Glo), 48-72 h | Potency, µM (titrated, usually from 115 µM), without a hit: at the top dose activity change, negative = cytotoxicity, most hits filed as inhibitors | 6.6% of 94,000 active | AID 1345083; also: % is scaled to controls: 0 for no effect and ±100 for the full control effect; nearly all actives have a fitted effect of over 60% in size
#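 Cells seeded first (HEK 293, 250 cells/well), then compound added by pintool. Incubation ran 48 or 72 hr at 37 degree Celsius. CellTiter-Glo was added and luminescence imaged after 10 min at room temperature.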
# NIH3T3 tox: kills NIH 3T3 cells. NIH 3T3 viability, CellTiter-Glo ATP luminescence, 48-72 h. Potency, µM (series often up to 96.7 µM), inactives show top-dose activity change, negative = cytotoxicity, most hits filed as inhibitors. 4.3% of 94,000 active. AID 1345082; also: % is scaled to controls: 0 for no effect and ±100 for the full control effect; nearly all actives have a fitted effect of over 55% in size
#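 Viability of NIH 3T3 cells after 48 or 72 hr compound treatment at 37 °C was assessed by CellTiter-Glo, with luminescence imaged following a 10 min room-temperature step.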
# FLuc SDR no ATP: firefly luciferase binding stabilization, ATP absent. shares compounds with FLuc inh-1. Purified FLuc-C-HiBiT, Nano-Glo HiBiT luminescence, no ATP. Potency, µM (series often up to 32.7 µM), for the others: top-dose activation (signal gain), hits mostly activators. 7.8% of 1,300 active; also: nearly all actives have a fitted effect of over 55% in size
# FLuc SDR ATP: stabilizes firefly luciferase with ATP present. 8.7% of 1,300 active. Potency, µM (titrated, usually from 32.7 µM), without a hit: at the highest dose activation (gain of signal), actives largely listed as activators. purified FLuc-C-HiBiT + ATP, HiBiT complementation luminescence. shares compounds with FLuc inh-1;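 also: signal reports ligand binding via conformational change of the enzyme rather than luciferase catalysis; % of control where 0% means no effect; nearly all actives have a fitted effect of over 55% in size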
# FLuc inh-2: inhibitors of firefly luciferase enzymatic activity. shares compounds with FLuc inh-1. purified FLuc-C-HiBiT enzyme, luciferin luminescence. Potency, µM (doses to about 32.7 µM), without a hit: at the top dose activity change, negative = inhibition, most hits filed as inhibitors. 42% of 1,300 active; also: % is scaled to controls: 0 for no effect and ±100 for the full control effect; nearly all actives have a fitted effect of over 70% in size
# The depositor's hits bear a star; i = inactive; ? = inconclusive; · = not tested or not shown; [ ] = dose if it differs, or a comment. Unless noted, calls follow the shape of the dose curve; as a rule, active = well fitted curve in the direction sought with a large enough effect; inconclusive = small, poorly fitted or top-dose-only effect, or another doubt; inactive = no such curve, though single readings can be large; an effect the other way counts as inactive or inconclusive. Potency is read from the fitted curve at half-maximal effect.
SMILES,GPT2 inh,NPR1 antag,FLuc inh-1,HEK cytotox,NIH3T3 tox,FLuc SDR no ATP,FLuc SDR ATP,FLuc inh-2
COc1ccc(CNC[C@H]2Cn3cc(-c4ccccc4)nc3CO2)cc1,3.3%[88.5 µM],2.3%[70.6 µM],i,?,?,·,·,·
CC1=C[C@@H](CNC(=O)Cn2cnnn2)[C@H](C(C)C)C[C@H]1Cc1nc2ccccc2[nH]1,-9.6%[88.5 µM],-26.5%[70.6 µM],i,?,-23.2%[138 µM],·,·,·
O=C(Nc1cccnc1)c1nc2c(o1)CCN(Cc1ccc(O)cc1)CC2,·,·,·,·,·,22.8%[49.3 µM],16.2%[49.3 µM],?
COC(=O)CN1CCOC(c2ccc3cc(OC)ccc3c2)C1 (centres undefined),-9.1%,-0.4%,i,?,?,·,·,·
CC(O)CN1CCC(=O)N(C2CCCC2)Cc2ccccc21 (centres undefined),·,·,·,-28.7%,?,·,·,·
COCc1ccc2c(c1)c(OC(C)(C)C(=O)NCc1ccncc1)nn2CCC(C)C,-5.3%[88.5 µM],-0.3%[70.6 µM],i,?,?,·,·,·
O=C1c2cnc(-c3cccc(C(F)(F)F)c3)nc2OCCN1CC1CC1,4.9%[88.5 µM],?,3.16µM*,?,?,?,?,9.04µM*
COc1ccc(-c2cc(-c3ccc(N4CCOCC4)nc3)cn3cncc23)cc1,-7.3%[88.5 µM],-3.5%[70.6 µM],?,?,?,·,·,·
Cc1nc2c(c(-c3ccc(O)cc3)n1)CN(Cc1ccccc1)CC2,i,-5.7%[70.6 µM],i,?,?,·,·,·
O=C1CC2(CCN(CC3CC3)CC2)Oc2cc(Cl)ccc21,i,?,3.16µM*,?,-12.4%[138 µM],13.9%[49.3 µM],18.9%[49.3 µM],?
Brc1ccc(-c2ccnc3nc(-c4cccs4)nn23)s1,i,-0.6%,i,-23.5%,-8.1%,·,·,·
COc1ccc(-n2nc(C)c([C@@H]3C=C[C@@H](NC(=O)Nc4cccc(C#N)c4)C3)c2C)cc1,2.6%[88.5 µM],?,7.94µM*,89.1µM*,?,12.9%[49.3 µM],10.9%[49.3 µM],?
Cc1ccc(CNC(=O)C2(CCO)CCN(c3ncccn3)C2)o1 (centres undefined),0.0%,1.9%,i,3.1%,i,·,·,·
O=C(CC[C@@H]1CNC(=O)[C@@H]2C[C@H](NC(=O)Nc3ccsc3)CN12)NCc1ccccc1,-14.7%,2.4%,i,?,-28.7%,·,·,·
CC1CCCN(c2ncnc3c2CN(c2ccccc2)C(=O)N(C)C3)C1 (centres undefined),i,-0.1%,i,i,-7.4%,·,·,·
COc1ccc(-c2noc(-c3ccc(N4CCN(C)CC4)c([N+](=O)[O-])c3)n2)cc1,·,·,·,·,·,20.8%,13.2%,?
CCOc1ccc(/C=C/c2nc3ccccc3n2S(=O)(=O)c2cccc(Cl)c2)cc1,·,·,·,·,·,3.13µM*,?,0.394µM*
O=C(c1ccc(C(F)(F)F)cc1)N1CCc2nc(-c3ccccc3)nc(-c3ccc(Cl)cc3)c2C1,-1.7%,5.2%,i,?,?,12.0%,9.7%,2.4%
COc1ccc(-c2nc(-c3ccc(C(=O)O)cc3)no2)cc1,·,·,·,·,·,12.4µM*,0.111µM*,0.111µM*
CC(=O)N1CCNc2cc(Nc3cccc(N(C)C)c3)ncc2C1,-12.5%[88.5 µM],-1.3%[70.6 µM],2.82µM*,?,?,31.4%[49.3 µM],?,16.1µM*
COCCN1C(=O)[C@@H]2C[C@@H](CN2C(=O)c2ccccn2)Oc2ccccc21,2.7%[88.5 µM],0.6%[70.6 µM],i,?,-7.6%[138 µM],·,·,·
Cc1cn2nc(C(=O)NCCc3ccccc3)cc2c(=O)[nH]1,-2.4%,-21.3%,10µM*,-1.9%,3.7%,?,?,?
COc1cc(Cl)ccc1C(=O)NCc1nnc2c(-c3nc(C4CC4)no3)cccn12,-1.5%,-9.2%,i,i,-7.3%,·,·,·
CCCCNC(=O)c1cccc2c1CCN2C(=O)Nc1ccccc1,i,?,3.55µM*,?,-24.9%,24.0%,1.97µM*,1.57µM*
CCCn1nc(C)c(-c2cc(C(=O)N3CCc4nc5cc(-c6ccccc6)[nH]n5c(=O)c4C3)[nH]n2)c1C,i,-10.3%,?,-5.8%,-0.1%,·,·,·
SMILES,GPT2 inh,NPR1 antag,FLuc inh-1,HEK cytotox,NIH3T3 tox,FLuc SDR no ATP,FLuc SDR ATP,FLuc inh-2
Cn1ccc2c(C(=O)NCc3cccnc3)nc(-c3ccc(N4CCOCC4)cc3)cc21,4.9%[88.5 µM],-11.5%[70.6 µM],14.1µM*,112µM*,?,15.5%[49.3 µM],10.8%[49.3 µM],?
O=C(NCC1CC1)C1CCCN(c2nccc(Nc3ccccc3F)n2)C1 (centres undefined),4.7%,·,·,?,?,·,·,·
CCN(Cc1ccncc1)C(=O)c1cc(-c2cnc(C)nc2)nc2cc(F)ccc12,i,7.2%,i,i,?,·,·,·
CC(CCc1ccc(O)cc1)N1CCOc2c(O)cc(-c3nc4ccccc4s3)cc2C1 (centres undefined),·,·,·,·,·,13.9%,11.5%,-7.9%
O=C(Nc1ccc(F)c(F)c1)C1CCN(C(=O)c2ncn3c2COC(c2ccc(F)cc2)C3)CC1 (centres undefined),-6.2%,-13.6%,14.1µM*,?,-8.6%,12.4%,?,?
O=C(O)c1ccnc(-c2ccnc(NCCN3CCCCC3=O)n2)c1,i[11.5 µM],-3.1%,1.41µM*,i,-3.8%,19.5%,11.1µM*,?
COc1ccc(-c2nc3ccccc3s2)cc1NC(C)=O,·,·,·,·,·,15.3%,15.4%,?
O=C(c1ccccc1C(F)(F)F)N1CCOc2c(cc(-c3nc4ccccc4s3)cc2OC2CCOC2)C1 (centres undefined),·,·,·,·,·,11.9%,8.3%,3.1%
COc1cccc(-c2ccc(-c3nc(C4CCOC4)no3)o2)c1 (centres undefined),-9.4%,-20.3%,4.47µM*,?,?,20.5%,15.0%,?
Cc1ccc(CN2CC[C@H](c3nnc(-c4ccccc4F)o3)C2)o1,-26.0%[88.5 µM],-0.4%[70.6 µM],i,?,-24.3%[174 µM],·,·,·
COc1ccc(CN2CC(COc3ccccc3)C3(C2)CN(c2ccccc2)C3)cc1O (centres undefined),4.1%[88.5 µM],-17.6%[70.6 µM],i,28.2µM*,?,11.5%[49.3 µM],7.4%[49.3 µM],-16.0%[49.3 µM]
CNC(=O)[C@@H](c1ccccc1)N1CCC[C@H]1C(=O)N[C@@H](CO)CC(C)C,?,0.7%[70.6 µM],i,-0.8%[172 µM],-13.5%[174 µM],·,·,·
COCCNC(=O)[C@@H]1C[C@H](Oc2ccccc2)CN1C(=O)Cc1c[nH]c2ccccc12,?,-0.4%,i,i,-5.2%,·,·,·
CC1(C(=O)NCc2ccccc2)COCc2cnc(Nc3ccccc3)nc21 (centres undefined),-11.8%[88.5 µM],-28.9%[70.6 µM],i,?,?,·,·,·
COc1cccc(CN2CCc3c(cc(C(=O)Nc4cc(C)ccc4OC)n3C)C2)c1,-10.2%,-5.7%,8.91µM*,31.6µM*,?,11.8%,14.0%,-11.5%
